According to PubChem BioAssay (NCATS):
Records with an inconclusive call do not appear. A number with no mark means an inactive call. Activity calls are given as the source filed them. Calls follow the shape of the dose curve; as a rule, active = well fitted curve in the direction sought with a large enough effect; inconclusive = small, poorly fitted or top-dose-only effect, or another doubt; inactive = no such curve, though single readings can be large; an effect the other way counts as inactive or inconclusive.

Legend:
[1] = Primary qHTS for inhibitors of nuclear receptor binding SET domain protein 2 (NSD2) in an isogenic RCH-ACV NSD2 p.E1099K mutant (9B) (AID 1645876); settings: RCH-ACV NSD2 E1099K (9B) viability, CellTiter-Glo, 72 h; series mostly up to 44.9 µM
[2] = Primary qHTS for inhibitors of nuclear receptor binding SET domain protein 2 (NSD2) in an RCH-ACV wild type WT cells (2C) (AID 1645877); settings: RCH-ACV (leukaemia line) NSD2 WT (2C) viability, CellTiter-Glo, 72 h; series mostly up to 44.9 µM
% is scaled to controls: 0 for no effect and ±100 for the full control effect; potency is read from the fitted curve at half-maximal effect.
Also: nearly all actives have a fitted effect of over 70% in size.

SMILES	Potency [1]	Potency [2]	activity change, negative = viability loss [1]	activity change, negative = cell killing [2]
C=C1C(=O)OC2/C=C(\C)CC/C=C(\C)CC(OC(C)=O)C12 (centres undefined)	12.9 µM (active)	6.49 µM (active)	–	–
Nc1nc(Nc2ccc3c(c2)CCC(N2CCCC2)CC3)nn1-c1cc2c(nn1)-c1ccccc1CCC2 (centres undefined)	1.63 µM (active)	1.45 µM (active)	–	–
CNc1nc(Nc2ccc(C(=O)N3CCOCC3)cc2OC)nc2[nH]cc(Cl)c12	4.09 µM (active)	2.9 µM (active)	–	–
C=C(C)C(=O)OC1CC(CO)CCC/C(CO)=C/C2OC(=O)C(=C)C21 (centres undefined)	2.53 µM (active)	2.01 µM (active)	–	–
C=C(C)C(=O)O[C@H]1C[C@@](C)(O)C2(O)CCC(C)(/C=C3/OC(=O)C(COC)=C31)O2 (some centres undefined)	1.42 µM (active)	0.713 µM (active)	–	–
CC[C@@H](C)Nc1cc(C(=O)NC2CC3CCC(C2)N3c2ccc(C(=O)C3CC3)cn2)c(C)cc1C(N)=O (some centres undefined)	0.118 µM (active)	0.132 µM (active)	–	–
C/C1=C/CCC2=CC(OC2=O)C(C)(C)/C=C/C1=O (centres undefined)	0.578 µM (active)	0.459 µM (active)	–	–
C=C1C(=O)O[C@@H]2/C=C(\C)CC/C=C(/C=O)[C@H](OC)[C@@H](OC(=O)C(C)C)[C@@H]12	8.01 µM (active)	3.19 µM (active)	–	–
C=C(NC(=O)C(=C)NC(=O)c1csc(C2=NC3c4csc(n4)C4NC(=O)c5csc(n5)C(C(C)(O)C(C)O)NC(=O)C5CSC(=N5)/C(=C/C)NC(=O)C(C(C)O)NC(=O)c5csc(n5)C3(CC2)NC(=O)C(C)NC(=O)C(=C)NC(=O)C(C)NC(=O)C(C(C)CC)NC2C=Cc3c(C(C)O)cc(nc3C2O)C(=O)OC4C)n1)C(N)=O (centres undefined)	2.3 µM (active)	0.916 µM (active)	–	–
CC(C)C(C)C(O)C1CC23CC(=O)C4(O)C(=C2CCC3C1C)C=CC1(O)CC(O)CCC14C (centres undefined)	inactive	inactive	–	–
COC(=O)Nc1cc(Nc2cc(NC3CC3)c3ncc(C#N)n3n2)c(Cl)c(N2CCN(C)CC2)c1	0.742 µM (active)	0.372 µM (active)	–	–
COc1cccc(NCCC2(c3ccccc3)CC(C)(C)OC(C)(C)C2)c1	inactive	inactive	–	–
O=C(O)C1=CO[C@@H](O[C@@H]2O[C@H](CO)[C@@H](O)[C@H](O)[C@H]2O)[C@@H]2C(CO)=CC[C@H]12	inactive	inactive	–	–
COc1cc(S(C)(=O)=O)ccc1Nc1nc2ccc(-c3ccc(NC(=O)[C@H](C)c4ccc(F)cc4)cc3)cn2n1	0.742 µM (active)	0.417 µM (active)	–	–
O=C(Nc1nc2cc(C(F)(F)F)cc(NC3CC3)n2n1)c1cccnc1	2.3 µM (active)	1.83 µM (active)	–	–
CC(C)NC(=O)N1CC[C@H](N=C2Nc3cc(F)ccc3N(CC(F)F)c3ccc(Cl)cc32)C1	–	–	-17% [at 9.23 µM]	1.84% [at 9.23 µM]
CC(=O)OC1CC(C)C2(CCC3(CC(=O)OC3O)O2)C2(C)CCCC(C)(C)C12 (centres undefined)	inactive	inactive	–	–
